Nrf2 block = Nrf2 qHTS screen for inhibitors; A549 ARE-Fluc reporter, luciferase luminescence, 18-24 h; Potency, µM (titrated, usually from 46 µM), for inactives: top-dose activity change, negative = inhibition, actives largely listed as inhibitors; hit rate 2.1% among 360,000; AID 504444, 2011; further: potency means the concentration at half of the fitted maximal effect; on the % scale 0 is the no-effect control and ±100 the full control effect; nearly all actives have a fitted effect of over 60% in size
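Concentration-response testing used A549 ARE_Fluc cells at 5000 cells/well. Following an 18-24 h compound incubation, viability was read by fluorescence (Ex 405/Em 525) and luciferase output by luminescence.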
Nrf2 ARE act = qHTS of Nrf2 Activators; AREc32 ARE-luciferase reporter (MCF7-derived line), luminescence, 24 h; Potency, µM (doses to about 46.1 µM), inactives show at the top dose activation, most hits filed as activators; hit rate 0.31% among 410,000; further: potency means the concentration at half of the fitted maximal effect; % of control where 0% means no effect; nearly all actives have a fitted effect of over 65% in size
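Nrf2 activation is followed as ARE-luciferase induction in the AREc32 line after one day of compound treatment; luminescence is read with Steady-Glo.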
p53 reactivation = qHTS assay for re-activators of p53 using a Luc reporter; H1299 p53-A138V BP100-luciferase reporter, luminescence, 24 h; AID 504706, 2011; Potency, µM (highest dose often 92.2 µM), without a hit: at the highest dose activity change, positive = activation, actives largely listed as activators; hit rate 0.063% among 320,000; further: potency means the concentration at half of the fitted maximal effect; % of control where 0% means no effect; nearly all actives have a fitted effect of over 45% in size
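p53-null H1299 cells stably carrying temperature-sensitive p53-A138V and a BP100-luciferase reporter were pinned with compounds (4-point, 1:5 series) and held 24 hrs at 37 deg C. Luminescence was read 10 min after detection reagent.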
miR-21 act = qHTS Assay for Modulators of miRNAs and/orActivators of miR-21. Potency, µM (top dose mostly 38.3 µM), without a hit: at the highest dose activity change, positive = activation, hits mostly activators. AID 2288, 2010. 340,000 tested, under 10 active. HeLa miR-21 FLuc reporter, luciferase, 48 h;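 further: % of control where 0% means no effect; miR-21 action dims this reporter so a rising signal means less miR-21 action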
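Luminescence from a firefly luciferase reporter carrying a miR-21 binding site downstream, stably expressed under a CMV promoter in HeLa cells that make miR-21 endogenously, reports miRNA modulation after 48 h compound exposure up to approximately 40uM final.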
ClpP mod = qHTS Assay for Activators of ClpP; ATP-dependent Clp protease proteolytic subunit (Bacillus subtilis (strain 168)), P80244; purified B. subtilis ClpP, FRET peptide cleavage, 20 min; hit rate 1.9% among 340,000; Potency, µM (titrated, usually from 57.5 µM), inactives show top-dose activity change, negative = active; AID 651965, 2013; active means well fitted falling curve with a large enough effect; inconclusive means small, poorly fitted or top-dose-only effect; inactive means no such curve, though single readings can be large or run the other way; further: potency means the concentration at half of the fitted maximal effect; the source files actives as falling curves though it sought activators and does not explain the sign; nearly all actives have a fitted effect of over 65% in size
Target sequence (P80244 whole entry, looked up): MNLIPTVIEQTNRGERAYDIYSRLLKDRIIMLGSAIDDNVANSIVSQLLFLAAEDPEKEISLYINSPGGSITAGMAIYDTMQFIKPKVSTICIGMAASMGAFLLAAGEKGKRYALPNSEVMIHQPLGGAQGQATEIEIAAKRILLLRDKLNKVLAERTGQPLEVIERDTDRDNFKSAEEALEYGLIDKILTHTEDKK
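FRET quenching reversal measured ClpP activation: 10 microg/mL B. subtilis ClpP at pH 8 with the FRET-FV decapeptide, read at 430 nm after 320 nm excitation. The 20-min minus 0-min signal was scaled between DMSO/no-enzyme wells and ADEP (5.8 microM final).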
A549 viability = Nrf2 qHTS screen for inhibitors: counterscreen for cytotoxicity; A549 ARE-Fluc cells, CellTiter-Fluor viability, 18-24 h; Potency, µM (titrated, usually from 46 µM), without a hit: at the highest dose activity change, negative = cytotoxicity, most hits filed as inhibitors; hit rate 0.16% among 390,000; AID 504648, 2011; further: potency means the concentration at half of the fitted maximal effect; on the % scale 0 is the no-effect control and ±100 the full control effect
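A549 ARE_Fluc cells in 5% FBS OPTI-MEM were exposed to compounds in concentration-response for 18-24 h at 37 deg C. Viability was read by CellTiter-Fluor fluorescence (Ex 405/Em 525) after 30 min, before the luciferase read.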
An asterisk follows results filed as active; ? = inconclusive; . = no result given. Most compounds without a hit are left out; they make up all but 3.7% or so of the library. Unless noted, the call rests on the fitted dose curve; in most records, active means well fitted curve in the direction sought with a large enough effect; inconclusive means small, poorly fitted or top-dose-only effect, or another doubt; inactive means no such curve, though single readings can be large; an effect the other way counts as inactive or inconclusive.

SMILES | Nrf2 block | Nrf2 ARE act | p53 reactivation | miR-21 act | ClpP mod | A549 viability
CCNc1ccc(Br)cc(C(=O)/C=C/c2ccc(Cl)cc2Cl)c1=O | 26µM* | ? | -37% | -14% | -2% | ?
Cc1ccc(CN2[C@H]3CCCC[C@@H]3OCCS2(=O)=O)cc1 | . | . | . | . | -2% | .
O=C(CSc1nccc(-c2cccs2)n1)Nc1ccc(F)c(Cl)c1 | ? | 7.9µM* | -4% | 3% | -8% | -1%
CCCS(=O)(=O)N1CCC(C(=O)NCCC(C)C)CC1 | -26% | 0% | -3% | -1% | 0% | -7%
CCN1CCN(C(=O)c2ccc3nc(-c4ccccc4)c(-c4ccccc4)nc3c2)CC1 | 2% | 0% | -2% | 4% | 16µM* | 0%
OC(c1ccccc1)(c1ccccc1)C1CCN(C(=S)NCCc2ccccc2)CC1 | 23µM* | 0% | 4% | 18% | . | ?
CC(C)CN(CC(C)C)C(=S)Nc1ccc(Cl)cc1 | 26µM* | 6% | 0% | 23% | . | -22%
Cc1cc(N2CCCCCC2)nc2ccc(F)cc12 | 7% | 0% | . | . | 28µM* | 0%
Cn1ncc([N+](=O)[O-])c1C(=O)Nc1ccc2c(c1)OCCO2 | . | 3% | 13% | -12% | 32µM* | -3%
CN(Cc1ccc(F)cc1)C(=O)c1cccc(S(=O)(=O)N2CCN(c3ccccc3)CC2)c1 | 23µM* | 2% | -7% | . | -4% | -12%
Cc1cccc(CNC(=O)c2ccc3c(c2)c(C)c(C)n3Cc2ccccc2)c1 | ? | 1% | . | -17% | -28% | 11%
Cc1ccccc1OCC(=O)N1N=C(c2cccnc2)CC1(O)C(F)(F)F (stereo not given) | -17% | 0% | -3% | -13% | -3% | 0%
OC1c2c(F)cccc2N=C2CCCCCN21 (stereo not given) | . | 0% | . | . | 4% | .
Cc1cc(N2CCCCC2)nc2ccc(NC(=O)CCC(=O)NCCC(C)C)cc12 | ? | 3% | 19% | -37% | 16µM* | 0%
OC(c1cccc(CN2CCCCC2)c1)c1ncc(-c2ccccc2Cl)[nH]1 (stereo not given) | . | 5% | . | . | 0% | .
Cc1cc2nc(-c3ccc(SCC(=O)N4CCN(C(=O)c5ccco5)CC4)nc3)[nH]c2cc1C | 11% | 0% | 8% | 27% | ? | -1%
CC(C)(C)OC(=O)N1CCC(c2c(C(=O)NCc3ccccc3)cnn2-c2cccc(F)c2)CC1 | ? | -1% | . | 27% | -4% | -6%
O=C(/C=C/c1ccco1)OCc1nnc(-c2ccc(Cl)cc2)o1 | ? | 14µM* | -1% | -5% | 1% | 1%
COc1ccc(CNc2nc3c(-c4ccc(C)cc4)nnn3c3ccccc23)cc1 | ? | 9% | . | -38% | ? | 4%
CC1CCCCN1C(=O)CSc1nc2ccccc2nc1Cc1ccccc1 (stereo not given) | . | 1% | . | 23% | -3% | -21%
CC(C)C(=O)Nc1ccc2c(c1)C(=O)N(CCC(=O)O)C2=O | -5% | -1% | 1% | -1% | 28µM* | 0%
CC(C)(C)NC(=O)c1nc2nc(-c3ccccc3)cc(C(F)(F)F)n2n1 | 0% | 0% | -4% | -7% | 28µM* | -4%
COc1ccc(C(=O)Nc2nnc(S(=O)(=O)N3CCN(c4ccc(F)cc4)CC3)s2)cc1 | 7% | 0% | . | -3% | -6% | 1%
CN(CCOc1ccc(Cl)cc1)C(=O)c1cc(-c2ccco2)nc2ccccc12 | ? | -1% | -7% | . | 28µM* | ?
